According to the supplement of paper PMC3545927:
The other results are listed elsewhere or left out. The hit rate among all sequences tested is not known here.

Biological target: furin, P09958
Experiment: furin cleavage Z-score vs untreated control; higher = more cleavage, active = 3.5 or more, inactive = 1 or less, 8 variable residues between constant flanks
Procedure, shortened: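 Sequencing of released DNA, tagged with adapters by PCR, gave read counts used as abundance. That DNA was freed when purified furin cut N-terminally bead-bound 8-mer peptides fused to a cDNA oligonucleotide, in 0.01 ml reactions at 1:10 enzyme:substrate in 50 mM HEPES pH 7.5 with CaCl2 and NaCl, lasting 7.5, 15 or 30 min. The cleavage Z-score was the lowess-adjusted log count versus furin-free reactions, scaled by median absolute deviation.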

furin, P09958, sequence (P09958 whole entry): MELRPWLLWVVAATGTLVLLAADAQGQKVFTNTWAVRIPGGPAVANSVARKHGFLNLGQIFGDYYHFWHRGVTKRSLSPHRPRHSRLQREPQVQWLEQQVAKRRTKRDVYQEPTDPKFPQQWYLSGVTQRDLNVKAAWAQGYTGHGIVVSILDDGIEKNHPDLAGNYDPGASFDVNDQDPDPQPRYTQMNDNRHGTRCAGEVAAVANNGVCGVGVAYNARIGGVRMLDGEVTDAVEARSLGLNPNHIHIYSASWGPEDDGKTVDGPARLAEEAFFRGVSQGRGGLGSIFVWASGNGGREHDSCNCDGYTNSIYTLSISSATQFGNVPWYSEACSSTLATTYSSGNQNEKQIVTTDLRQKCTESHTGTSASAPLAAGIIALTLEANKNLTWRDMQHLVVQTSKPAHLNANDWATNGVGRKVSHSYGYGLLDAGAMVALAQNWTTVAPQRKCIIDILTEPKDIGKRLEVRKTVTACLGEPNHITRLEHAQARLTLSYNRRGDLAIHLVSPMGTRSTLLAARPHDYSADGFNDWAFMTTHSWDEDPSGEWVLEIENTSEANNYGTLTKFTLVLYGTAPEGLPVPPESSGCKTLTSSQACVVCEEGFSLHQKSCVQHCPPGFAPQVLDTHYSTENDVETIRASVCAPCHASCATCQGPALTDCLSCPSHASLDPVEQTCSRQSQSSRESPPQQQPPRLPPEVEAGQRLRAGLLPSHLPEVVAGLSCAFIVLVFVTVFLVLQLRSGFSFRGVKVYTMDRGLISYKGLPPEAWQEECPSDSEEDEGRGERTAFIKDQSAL

Sequence | furin cleavage Z-score (7.5 min) | furin cleavage Z-score (15 min) | furin cleavage Z-score (30 min)
CAEILLGPADAGNASASA [HC665] | 0.796 (inactive) | -1.29 (inactive) | 0.764 (inactive)
CATEMEECSQAGNASASA [HC1798] | 1.39 | -0.469 (inactive) | -0.647 (inactive)
CAEVVTSTWQAGNASASA [HC2262] | 0.0156 (inactive) | -1.35 (inactive) | -0.305 (inactive)
CASRCRFLRSAGNASASA [FS-1086] | 4.82 (active) | 4.36 (active) | 4.8 (active)
CAMKNRFLRSAGNASASA [FS-1645] | 7.49 (active) | 7.31 (active) | 7.79 (active)
CAQRRRQLRSAGNASASA [FS-1254] | 9.6 (active) | 10.8 (active) | 7.49 (active)
CAQRRRQRRPAGNASASA [FS-1557] | 0.0891 (inactive) | -1.68 (inactive) | 0.0903 (inactive)
CANRCRMLRSAGNASASA [FS-469] | 2.76 | 3.91 (active) | 2.25
CAEVEVPCHRAGNASASA [HC2450] | 1.03 | 0.836 (inactive) | 1.62
CACVPCHRPSAGNASASA [HC2320] | -1.73 (inactive) | 2.15 | -0.71 (inactive)
CAGGPLTNSRAGNASASA [HC1502] | -0.097 (inactive) | 1.45 | 0.841 (inactive)
CAENVVCCSMAGNASASA [HC2141] | -0.000681 (inactive) | -0.718 (inactive) | 1.03
CADREVLYREAGNASASA [HC1009] | 1.17 | 0.738 (inactive) | 0.787 (inactive)
CARCRRLVREAGNASASA [FS-3185] | 8.42 (active) | 9.96 (active) | 8.44 (active)
CARCRRQFQEAGNASASA [FS-1887] | 0.189 (inactive) | 1.16 | 1.9
CAEPSRLVREAGNASASA [FS-1452] | 3.98 (active) | 5.86 (active) | 4.45 (active)
CARWKRDSSGAGNASASA [FS-3176] | 10.7 (active) | 12 (active) | 10.2 (active)
CARQCRSSQGAGNASASA [FS-2288] | 1.61 | 0.149 (inactive) | 1.21
CARDSRSSGGAGNASASA [FS-2906] | -0.675 (inactive) | -1.21 (inactive) | -0.52 (inactive)
CARIKRDSQGAGNASASA [FS-2338] | 12.5 (active) | 13.5 (active) | 10.5 (active)
CARLVRESSGAGNASASA [FS-2999] | -0.00522 (inactive) | 1.39 | 1.91

Sequence | furin cleavage Z-score (7.5 min) | furin cleavage Z-score (15 min) | furin cleavage Z-score (30 min)
CARPKRYNSGAGNASASA [FS-2437] | 0.95 (inactive) | 0.51 (inactive) | 1.14
CAKPGIYRFVAGNASASA [HC908] | 1.16 | -1.32 (inactive) | 2.33
CAGVVCAAILAGNASASA [HC1108] | 0.833 (inactive) | 1.01 | 1.2
CAVIDCNTCVAGNASASA [HC886] | -1.17 (inactive) | -0.722 (inactive) | -1.34 (inactive)
CAGPDQRPYCAGNASASA [HC400] | 0.515 (inactive) | 0.00682 (inactive) | 0.075 (inactive)
CAVGRRYRRTAGNASASA [FS-387] | 11.6 (active) | 9.35 (active) | 8.06 (active)
CARGRREARRAGNASASA [FS-2936] | 6.61 (active) | 7.38 (active) | 6.43 (active)
CAVPQRHRRTAGNASASA [FS-1432] | 10.8 (active) | 9.86 (active) | 9.48 (active)
CAQPRRHRRPAGNASASA [FS-1250] | 0.282 (inactive) | 1.35 | 0.113 (inactive)
CAVATDALMTAGNASASA [HC878] | -0.06 (inactive) | -0.775 (inactive) | 0.231 (inactive)
CAPGRRRRRTAGNASASA [FS-1381] | 7.92 (active) | 8.84 (active) | 6.67 (active)
CASWDQMWKCAGNASASA [HC962] | 1.5 | -0.918 (inactive) | -0.53 (inactive)
CAAAEEQKLPAGNASASA [HC1378] | -1.36 (inactive) | -0.838 (inactive) | -1.05 (inactive)
CAWMNRLIAFAGNASASA [HC1118] | 0.154 (inactive) | 0.647 (inactive) | 1.16
CAHVPCHRPSAGNASASA [HC2315] | 1.79 | 0.404 (inactive) | 0.971 (inactive)
CAMNECSQHLAGNASASA [HC1701] | -0.476 (inactive) | 0.465 (inactive) | 1.3
CAEGVVCCSMAGNASASA [HC2136] | 0.615 (inactive) | 1.53 | -0.0256 (inactive)
CAEVLYREFDAGNASASA [HC1010] | -0.000681 (inactive) | -0.163 (inactive) | -0.163 (inactive)
CARGRRRRRTAGNASASA [FS-1399] | 6.1 (active) | 5.39 (active) | 6 (active)
CARGRRKKKCAGNASASA [FS-1398] | 0.559 (inactive) | 2.05 | 2.1
CAPVVPQSFQAGNASASA [HC769] | 0.521 (inactive) | -0.599 (inactive) | -1.31 (inactive)
